This is an account of results in PubChem BioAssay AID2129 (The Scripps Research Institute Molecular Screening Center, 2009).

Screen size: about 320,000 compounds; about 2,200 (0.69%) were called active. Many of the other results were omitted from the sample, so actives are more common in it than they were. Unmarked numbers belong to inactive results.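 Rule for the calls: active = inhibition above the mean of all tested compounds plus 3 SD, cutoff set per campaign (cut at about 30% in these data); inactive = the rest.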

Sequence of Bcl-2-like protein 1 (Homo sapiens) (Q07817 whole entry, looked up): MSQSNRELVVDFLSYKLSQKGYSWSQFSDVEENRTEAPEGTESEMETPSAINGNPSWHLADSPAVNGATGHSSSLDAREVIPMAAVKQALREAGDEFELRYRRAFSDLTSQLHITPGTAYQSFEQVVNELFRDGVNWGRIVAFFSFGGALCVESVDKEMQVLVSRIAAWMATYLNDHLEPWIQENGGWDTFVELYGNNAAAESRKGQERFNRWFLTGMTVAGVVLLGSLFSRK

The test concerns the target Bcl-2-like protein 1 (Homo sapiens) (UniProt Q07817). Briefly: Bcl-xL/Bim BH3 interaction blockers – biochemical, fluorescence polarization, HTS, primary screen (AID 2129).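 Note: 0% = DMSO wells and 100% = unlabeled Bim-BH3 peptide competitor; inhibitors lower millipolarization by displacing the labeled peptide.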 As to conditions: GST-Bcl-xL / FITC-Bim BH3 peptide fluorescence polarization; at 10.9 µM; active compounds read high.
As usually defined, the inhibition is the drop in the measured response relative to a control, in per cent. With `CC(C)(C)c1ccc(C(CC(=O)O)NS(=O)(=O)Cc2ccccc2)cc1` (stereo not drawn), the inhibition is -2.32%. Next, `O=C(C1=C(O)C(=O)N(Cc2ccccc2)C1c1cccnc1)c1ccco1` (stereo not drawn): 3.45%; `COc1ccc2nc(N3CCCC(O)C3)c(C#N)cc2c1` (stereo not drawn): 32% (active); `COC(=O)CCCC1=CC2=CC(=O)C(C)(OC(=O)c3cccs3)C(=O)C2=CN1CC1CC1` (stereo not drawn): 13.4%. Next, `Cc1ccc(NC(=O)CN(C)S(=O)(=O)c2cnc[nH]2)cc1C`: 2.37%.

Consider `CCOC(=O)c1c(C)n(C)c2ccc(OC)c(NC(=O)CN3CCC4(CC3)OCCO4)c12`, for which the inhibition was -7.5%. Next, `O=C(O)c1ccc2c3c(cccc13)C(=O)N(OS(=O)(=O)c1ccccc1)C2=O`: -6.08%; `CCN(CC)S(=O)(=O)c1ccc(N2CCN(C)CC2)c(NC(=O)Nc2ccccc2F)c1`: 5.12%. Next, `CN(C(=O)COC(=O)CCCc1c[nH]c2ccccc12)c1c(N)n(Cc2ccccc2)c(=O)[nH]c1=O`: -5.75%. With `CCOCN(C(=O)Cn1c(C(C)O)nc2ccccc21)c1c(C)cccc1CC` (stereo not drawn), the inhibition was 6.75%. Consider `Cc1ccc(NC(=S)NC(=O)c2ccc(-c3ccccc3)cc2)cc1`, for which the inhibition is 1.62%. To `Cc1ccc(/C=N/NC(=O)COc2ccccc2-c2ccccc2)cc1` belongs 68.1% (active); to `CCCN1CNC(=S)N(CCc2ccccc2)C1`, -3.74%.

In the case of `CN(C(=O)CSc1nnc(-c2ccc3c(c2)OCO3)o1)C1CCS(=O)(=O)C1` (stereo not drawn), the inhibition is 3.5%. To `COc1ccc(C2C=C(c3ccc(Br)cc3)Nc3nc(NS(C)(=O)=O)nn32)cc1` (stereo not drawn) belongs 164% (active). `CN(CC(=O)Nc1ccc(Cl)c(C(F)(F)F)c1)C(=O)CCC(=O)c1ccccc1`: the inhibition was 45.3% (active). As to `CCOc1ccc2nc(N3CCCN(C(=O)Nc4ccccc4C)CC3)c(C#N)cc2c1`, the inhibition is 46.6% (active). In the case of `Cc1ccc(CNS(=O)(=O)c2ccc3c(c2)N(C)CCO3)cc1`, the inhibition was 8.25%.

Turning to `CCCCCCCNc1nc(Cl)nc(NCCO)n1`, the inhibition was 5.24%. For `Nc1cc(N2CCCCCC2)c2nonc2c1[N+](=O)[O-]`, the inhibition was 53.6% (active). `COC(=O)c1sc(NC(=S)NC(=O)c2ccc(C)cc2)nc1C`: the inhibition is 90.6% (active). To `O=C(NCC1(N2CCCCC2)CCCCC1)c1ccc(NS(=O)(=O)c2ccc(F)cc2)cc1` belongs 5.4%; to `COc1ccc(C(=O)NCC(c2ccco2)N2CCc3ccccc32)cc1OC` (stereo not drawn), 3.87%; to `CCOC(=O)CNc1nc2ccccc2n2c(C)nnc12`, 4.27%. Consider `CCOCC(=O)NCc1ccc2c(c1)cc(C)n2C`, for which the inhibition is 19.5%. To `COCCNc1nc2nonc2nc1N1CCCC1c1nccs1` (stereo not drawn) belongs 31.5% (active); to `COc1ccc(NS(=O)(=O)c2ccc(F)cc2F)cn1`, 3.96%. For the compound `CN(CCOc1ccccc1)C(=O)c1cc(-c2ccco2)nc2ccccc12`, the inhibition is 30.5% (active). Next, `O=C(COC(=O)c1cccc(Br)c1)Nc1cccc2c1C(=O)c1ccccc1C2=O`: 13.1%; `CCCOCC(O)CC(CC)C(=O)NNC(=S)Nc1ccccc1` (stereo not drawn): 2.96%; `COc1cc([C@H](Cc2ccccc2)NC(C)=O)oc(=O)c1`: 48.2% (active). `Cc1ccnc(NC(=O)CNC(=O)c2ccccc2)c1`: the inhibition is -1.9%.

On to `Cc1c(Nc2cc(N3CCCC(C)C3)c3nonc3c2[N+](=O)[O-])c(=O)n(-c2ccccc2)n1C` (stereo not drawn), for which the inhibition was -1.91%. Next, `C=CCOc1cccc(C2C(C(=O)c3ccc(C)o3)=C(O)C(=O)N2c2nnc(C)s2)c1` (stereo not drawn): 88.7% (active). With `O=C(O)/C=C/c1ccc(S(=O)(=O)N2CCCCCC2)cc1`, the inhibition was -3.18%. As to `COc1ccc(-n2cnc3cc(NCc4ccco4)ccc32)cc1`, the inhibition was 6.77%. To `Cc1ccc([N+](=O)[O-])c(OCCCNCC(C)O)c1` (stereo not drawn) belongs 8.16%. Next, `Cc1ccc(NC(=O)C2CC2c2ccccc2)cc1` (stereo not drawn): 2.22%; `CCOC(=O)c1ccc(NC(=O)c2c(NCc3ccccc3)[nH]c(=O)[nH]c2=O)cc1`: 2.87%.

Consider `Cc1ccc(O)c(-c2cc(C(=O)Nc3c(C)n(C)n(-c4ccccc4)c3=O)[nH]n2)c1`, for which the inhibition was 2.52%.

For the compound `COC(=O)/C=C(\Oc1ccccc1)C1(O)CCCCC1`, the inhibition was 1.07%. Next, `CS(=O)(=O)N(CC(=O)NCc1ccco1)c1ccc2c(c1)OCO2`: 5.67%; `COc1ccccc1/C=C/C=N/n1c(-c2ccc(Cl)cc2Cl)n[nH]c1=S`: -7.95%; `CC(C)=CCCC(C)CN1CCC(n2nccc2NC(=O)c2ccccc2)CC1` (stereo not drawn): 3.8%. Next, `COc1ccc2cc(C(=O)C3CCCN(C(=O)c4sc(C)nc4C)C3)ccc2c1` (stereo not drawn): 3%. To `Cc1ccc(SCC(=O)Nc2nncs2)cc1` belongs -0.16%; to `CCN(CC)c1ccc(C(=O)Nn2c(C)nc3ccccc3c2=O)cc1`, 5.43%.

Regarding `Cn1c(CC(=O)NNC(=O)c2ccccc2F)nc2ccccc21`, the inhibition is 4.35%. To `COc1ccccc1NC(=S)N1CCC(NC(=O)C23CC4CC(CC(C4)C2)C3)CC1` belongs 2.22%. To `Cc1cccc[n+]1CC(=O)c1ccccc1` belongs 2.8%; to `O=C1CCCN1CCCNC(=S)Nc1ccc(F)c(Cl)c1`, 5.5%. As for `Cc1cc(C)cc(NC(=O)NCc2ccccn2)c1`, the inhibition was 0.71%. To `O=c1c2cc(-c3ccccc3)sc2nc2n1N=C(c1cccs1)CS2` belongs 7.98%; to `COc1ccccc1C(=O)N/C(=C/c1ccc2c(c1)OCO2)C(=O)Nc1cccc(C(=O)O)c1`, 8.09%.

Take `O=C(O)CCn1c(Cc2ccccc2)nc2ccccc21`: the inhibition is 1.07%. Regarding `O=C(C1=C(O)C(=O)N(c2ncccn2)C1c1cccs1)c1ccco1` (stereo not drawn), the inhibition is 94.5% (active).

`CC1CCN(C(=S)NC(=O)c2ccccc2Br)CC1`: the inhibition was 1.04%.

On to `Cc1ccsc1CNn1cnnc1SCc1ccccc1F`, for which the inhibition is -10.8%.
